In the library only some 2.4% were active in any assay of this set; here they are far more common.
D2 antag: D2 dopamine receptor (human) antagonism | 340,000 tested, 2% active | HEK293 TREx D2 cells, calcium flux, dopamine EC80 | P14416 | inhibition, % at 10 µM | AID 485344; in the data active means inhibition above about 30%; inactive means below that, where a call was filed
Target sequence (P14416 whole entry, looked up): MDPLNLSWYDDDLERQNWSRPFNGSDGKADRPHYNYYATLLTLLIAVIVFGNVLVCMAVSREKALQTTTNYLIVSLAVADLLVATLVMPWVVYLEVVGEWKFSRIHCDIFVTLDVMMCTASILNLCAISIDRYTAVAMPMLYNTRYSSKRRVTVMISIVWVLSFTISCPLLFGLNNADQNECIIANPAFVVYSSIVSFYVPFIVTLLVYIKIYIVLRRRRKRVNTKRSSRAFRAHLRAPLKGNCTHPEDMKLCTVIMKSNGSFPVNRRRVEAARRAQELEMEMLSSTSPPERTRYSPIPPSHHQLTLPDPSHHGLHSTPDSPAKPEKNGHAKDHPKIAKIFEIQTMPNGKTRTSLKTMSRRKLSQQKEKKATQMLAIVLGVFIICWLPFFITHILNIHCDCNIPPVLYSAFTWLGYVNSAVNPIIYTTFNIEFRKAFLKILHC
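Compounds are added to dye-loaded, induced HEK293 T-REx cells coupled to calcium release via D2; after a 3 min kinetic read an EC80 dopamine stimulus is given and fluorescence is recorded for 3 more min.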
D2 PAM-1: positively modulates the human D2 dopamine receptor allosterically; potentiation, % at 10 µM; 340,000 tested, 0.34% active; HEK293 T-REx D2, calcium flux, EC20 dopamine potentiation;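 active means potentiation over 3 SD above the plate norm, cut at about 30% in these data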
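Cells plated with tetracycline inducer and held overnight at 30 C; calcium dye loaded 30–90 min at room temperature; baseline taken, compound added and read 180 s; EC20 dopamine then added and read 180 s.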
D2 ag-1: agonists of human D2 dopamine receptor. 340,000 tested, 0.53% active. AID 485358. activation, % at 2 µM. P14416. HEK293 T-REx D2 cells, calcium flux agonist mode;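 active means activation over 3 SD above normal in the single-dose calcium agonist read, cut at about 30% in these data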
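Tetracycline-induced HEK293 Trex cells with D2 receptor force-coupled to calcium signaling, plated overnight at 30 C and loaded with no-wash calcium dye. Calcium flux read kinetically for 180 s after compound addition; responses flag agonists.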
D2 PAM-2: potentiates the human D2 dopamine receptor allosterically | P14416 | DiscoveRx D2 beta-arrestin cells, luminescence, 90 min; 100% = 57 uM dopamine signal | potentiation, % (test concentration not listed) | 360,000 tested, 0.23% active; in the data active means potentiation above about 50%; inconclusive means mostly about 30% to 49%
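D2 cells co-treated with compound plus 50 nM dopamine (EC20) for 90 min at 37 deg C to detect potentiation. Beta-arrestin recruitment was read as enzyme-fragment luminescence after 1 h at ambient temperature. Full response was set by 57 uM dopamine.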
D2 ag-2: human D2 receptor agonism in beta-arrestin assay; P14416; DiscoveRx PathHunter D2 beta-arrestin, luminescence, 90 min; 100% = 57 uM dopamine signal; activation, % (concentration not given with the values); 360,000 tested, 0.084% active; AID 624465; in the data active means activation above about 40%; inconclusive means between about 15% and that limit
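Agonist mode: compounds alone added to overnight-plated D2 PathHunter cells for 90 min at 37 C, with 57 uM final dopamine (EC100) defining full response. Beta-arrestin recruitment detected by chemiluminescent reagent, read after 1 h at ambient temperature.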
Of the large screens only hits and unclear results are named; the others gave an inactive call.

Cc1cccc(C(=O)NCCc2nc3ccccc3n2CCC(C)C)c1	none (no result: D2 antag, D2 PAM-2, D2 ag-2)
CC(C)(C)c1ccc(C(=O)N2CCC(c3nc4ccccc4o3)CC2)cc1	none (no result: D2 antag, D2 PAM-2, D2 ag-2)
Cc1ccc(-n2nc3c(N4CCCC(C(=O)NCc5ccccc5C)C4)nnc(C)c3c2C)cc1 (stereo not drawn)	none (no result: D2 antag, D2 PAM-2, D2 ag-2)
Cc1ccc(N=Cc2sc(O)c3ccccc23)c(C)c1	D2 antag 58, D2 PAM-2 inconclusive
CCCNC(=O)c1ccc2c(c1)nc1n2CCCCC1	none (no result: D2 antag, D2 PAM-2, D2 ag-2)
COCCN(C(=O)COc1ccccc1)c1nnc(-c2cccnc2)s1	none
COc1ccc(-c2cc(C(=O)Nc3cc(Br)ccc3O)no2)cc1	D2 antag 35.6
O=C(COC(=O)CCNS(=O)(=O)c1ccccc1)NC(=O)Cc1ccccc1	D2 antag 37
COc1ccc(CNc2ncnc(N)n2)cc1	none
COc1ccc(C)cc1NC(=O)CN1CCN(S(=O)(=O)c2ccc(Br)cc2)CC1	D2 antag 34
CC(=O)c1cccc(CN2CCN(Cc3ccc(C)cc3)C(CCO)C2)c1 (stereo not drawn)	D2 antag 55
CC(C)CN(CCCNC(=O)CC1Oc2ccccc2NC1=O)CC(C)C (stereo not drawn)	none
Cc1cc(C=C2C(=O)c3ccccc3C2=O)c(C)n1-c1ccc(Cl)cc1	D2 antag 33.5
CC(C)(C)n1nc2c(c1NC(=O)Cc1ccc(F)cc1)CSC2	D2 antag 35
Cc1ccc(NC(=O)CN2CCSc3ccc(S(=O)(=O)N4CCCC4)cc32)cc1C	none (no result: D2 antag, D2 PAM-2, D2 ag-2)
CCn1nc(C)c(CCN(C)C(=O)Nc2cc(C)cc(C)c2)c1C	none (no result: D2 antag, D2 ag-1, D2 PAM-2, D2 ag-2)
COc1ccc(S(=O)(=O)N2CCOC23CCN(C(=O)c2ccccc2OC)CC3)cc1	none
CC1C(=O)N(Cc2ccc([N+](=O)[O-])cc2)c2ccccc2N1C(=O)c1c(F)cccc1F (stereo not drawn)	none
NC(=S)N/N=C/c1cccc(O)c1O	none
O=C(CCNS(=O)(=O)c1cccc2nonc12)NC1CCCCC1	D2 antag 31
Cc1cccc(Nc2nc(N)c([N+](=O)[O-])c(N3CCCC(C)C3)n2)c1 (stereo not drawn)	none
Cc1oc(-c2cccs2)nc1CN1CCN(C(C)C)C(CCO)C1 (stereo not drawn)	none
CCOCc1cc(=O)[nH]c(SC)n1	D2 antag 30
O=C(CCNC(=O)C1CCN(S(=O)(=O)c2ccc(F)cc2)CC1)NCc1ccc(F)cc1	D2 antag 32.7
OC(CNCC#Cc1ccccc1)c1ccccc1 (stereo not drawn)	D2 antag 39
CC(C)N1CC(COc2ccc(Br)cc2)OC1=O (stereo not drawn)	D2 antag 41
CN(C(=O)CC(=O)Nc1ccc2nc3n(c(=O)c2c1)CCCCC3)c1ccccc1F	none (no result: D2 antag, D2 PAM-2, D2 ag-2)
Cc1cc(C)n(-c2ccc(C(=O)N3CC(C)OC(C)C3)cc2)n1 (stereo not drawn)	D2 antag 34.4
COCCCNCCCOc1ccc(C)cc1Br	D2 antag 38.4
COc1ccc(C)cc1NC(=O)Nc1ccccc1OCc1cc(=O)n2ccccc2n1	none (no result: D2 antag, D2 PAM-2, D2 ag-2)
O=C(Nc1ccc(S(=O)(=O)N2CCCCC2)cc1)c1ccc(CN2CCOCC2)cc1	D2 PAM-1 42 (no result: D2 antag, D2 ag-1)
COc1cc(CC(=O)OCC(=O)NC(C)c2ccccc2)cc(OC)c1OC (stereo not drawn)	none (no result: D2 antag, D2 PAM-1, D2 ag-1)
N=C1/C(=C\c2coc3ccccc3c2=O)C(=O)N=C2SC(c3ccncc3)=NN12	D2 ag-1 59
CCC1=C(OC(=O)N(CC)CC)N2C(=O)OC(=NCCOC)[C@]2(Cc2ccccc2)[C@H]2C1=CC[C@H]1C(=O)NC(=O)[C@H]12	D2 antag 51.7
CCN(CC)CCNC(=O)c1cc2c(=O)n(C)c3ccccc3c2n1C	D2 antag 37
CCOc1ccc(OCC)c(NC(=O)c2nnn(CC(=O)Nc3ccc(C)cc3C)c2N)c1	none (no result: D2 antag, D2 PAM-2, D2 ag-2)
CCOc1ccccc1NC(=O)Cn1nnc2sc(-c3ccccc3)cc2c1=O	none (no result: D2 antag, D2 PAM-2, D2 ag-2)
COc1ccc(N=Nc2nc3ccc(Br)cc3n2C)cc1	D2 PAM-1 33
N#Cc1cc(C(=O)c2ccccc2O)cn(-c2nccs2)c1=O	D2 ag-1 138
CCC(=O)N1c2ccc(S(=O)(=O)CCC(=O)NCCC3=CCCCC3)cc2CC1C (stereo not drawn)	D2 antag 30.9
OC1CCCN(c2c3c(nc4cc(-c5cccc(F)c5)nn24)CCCC3)C1 (stereo not drawn)	D2 antag 47
COc1ccc(C)cc1NC(=O)CN1C(=O)CSc2ccc(S(=O)(=O)N3CCCC3)cc21	none
COc1ccc(OC)c(NC(=O)c2cc3c(=O)n4cccc(C)c4nc3n2C)c1	none (no result: D2 antag, D2 PAM-2, D2 ag-2)
CSc1cccc(NC(=O)CCCNC(=O)c2ccc(Cl)cc2)c1	D2 antag 45
CC(=O)N1CCCc2cc(S(=O)(=O)NC(C(=O)NCc3ccc(C)cc3)C(C)C)ccc21 (stereo not drawn)	D2 PAM-1 46
N/C(Cc1cccc2ccccc12)=N\OC(=O)c1ccccc1F	D2 PAM-2 60.9, D2 ag-2 inconclusive
Cc1n[nH]c(C)c1Sc1ccccc1N	none
Cc1ccc(O)c(C(=O)c2cnc3c(c2)c(C)nn3C)c1	none
CCCCc1nn2c(=O)cc(COC(=O)CNC(=O)c3ccccc3C)nc2s1	none (no result: D2 antag, D2 PAM-2, D2 ag-2)
COc1ccc(CNCc2c(C(=O)O)c(C)n(Cc3ccccc3C)c2C)c(OC)c1	none (no result: D2 antag, D2 ag-1, D2 PAM-2, D2 ag-2)
COC(=O)C1=C(Cn2cnc3ccccc32)NC(=O)NC1c1cc(C)ccc1C (stereo not drawn)	D2 PAM-2 90.7, D2 ag-2 51.6
CCCN1C(=O)C(Cc2nc3ccccc3c(=O)n2CC)c2cc(Br)ccc21 (stereo not drawn)	none (no result: D2 antag, D2 PAM-2, D2 ag-2)
Cc1nn(CCCC(=O)NCc2ccccc2)c(=O)c2c1sc1ccccc12	none (no result: D2 antag, D2 PAM-2, D2 ag-2)
Clc1ccc(OCCCN2CCCC2)cc1Cl	none
CC(=O)c1cccc(NC(=O)N[C@@H](CC(C)C)C(=O)O)c1	D2 antag 33
CCOc1ccc(CNC(=O)c2cccn2-c2nnc(N3CCCCC3)s2)cc1OC	none (no result: D2 antag, D2 PAM-2, D2 ag-2)
CCOC(=O)Cn1c(=O)oc2cc(S(=O)(=O)N3CCN(c4ccc(F)cc4)CC3)ccc21	none (no result: D2 antag, D2 PAM-2, D2 ag-2)
CCn1ccc2c(OCC(=O)Nc3ccccc3C(F)(F)F)cccc2c1=O	none (no result: D2 antag, D2 ag-1, D2 PAM-2, D2 ag-2)
CCc1ccc2nc(N(Cc3cccnc3)C(=O)Cc3ccccc3)sc2c1	none (no result: D2 antag, D2 PAM-2, D2 ag-2)
CN(C)c1ccc(N/C=C/C(=O)c2ccco2)cc1	D2 PAM-2 55
CCn1cc(C(=O)NCC(=O)OC)c2cc(OC)c(OC)cc2c1=O	none
CCN(C(=O)c1cc2c(=O)n(CC)c3ccccc3c2s1)c1cccc(C(F)(F)F)c1	none (no result: D2 antag, D2 PAM-2, D2 ag-2)
O=C(CCc1ccc(S(=O)(=O)N2CCOCC2)cc1)N/N=C/c1ccc(F)cc1F	none

Source: PubChem BioAssay
